The conditions of assay [1]: Ebola virus entry assay, green fluorescence channel.
The conditions of assay [2]: Ebola virus entry assay, blue channel fluorescence.
For assay [3] the following is noted: Ebola virus entry assay, green fluorescence channel. This is another data set of the same source.
The conditions of assay [4]: Ebola virus entry assay, ratio channel readout.
The conditions of assay [5]: Ebola virus entry assay, blue channel fluorescence. The source holds these as a separate data set.
The conditions of assay [6]: Ebola virus entry assay, ratio channel.
The conditions of assay [7]: Ebola virus entry assay, green channel fluorescence.
For assay [8] the following is noted: Ebola virus entry assay, blue channel fluorescence. This is another data set of the same source.
The conditions of assay [9]: Ebola virus entry assay, reporter ratio channel; AC50: Channel type: primary unless noted; outcome: Channel type: primary unless noted.
The conditions of assay [10]: Ebola virus entry assay, blue channel (ratio component).

A number with no mark means an inactive call. For part of these data: Potency and affinity values are given separately. Calls of active or inactive are those of the source.
For efficacy in this document: 0% is about no effect.

Consider `CCn1cc(C(=O)O)c(=O)c2cc(F)c(N3CCNCC3)cc21`, for which the efficacy in assay [1] is -31.6%. Besides, the compound was called inactive in assay [2], in assay [3], in assay [4], in [5], in assay [6] and in [7]. Moreover, the compound was called inactive in assay [8] and in assay [9].

For the compound `Cc1[nH]c(=O)c(C#N)cc1-c1ccncc1`, the efficacy in assay [1] is -19.3%. In addition, the result in [2], in [3], in assay [4], in assay [5], in assay [6] and in [7] was inactive. The call in [8], in assay [9] and in [10] was inactive.

Take `CNCCc1ccccn1`: in [1], the efficacy was -10.7%. The result in assay [2], in assay [3], in [4], in assay [5], in assay [6] and in [7] was inactive. Moreover, the result in assay [8], in assay [9] and in assay [10] was inactive.

`CNS(=O)(=O)CCc1ccc2[nH]cc(C3CCN(C)CC3)c2c1`: in assay [1], the efficacy is -15%. The outcome in assay [2], in [3], in assay [4], in assay [5], in [6] and in [7] was inactive. Moreover, the compound was called inactive in [8], in [9] and in assay [10].

Consider `Nc1ccc(O)c(C(=O)O)c1`, for which, in assay [1], the efficacy is 18.3%. For the same compound, the outcome in assay [2], in [3], in [4], in [6], in [7] and in assay [8] was inactive. In addition, the figures for the AC50 in assay [5] and in assay [9] were 28.2 µM (active) and 31.6 µM (active), respectively.

In the case of `Cc1nccn1CC1CCc2c(c3ccccc3n2C)C1=O` (stereo not given), the efficacy in [1] was -22.2%. The result in assay [2], in assay [3], in assay [4], in assay [7] and in [8] was inactive. Further, the AC50 in assay [5], in assay [6] and in assay [9] was 22.4 µM (active) throughout.

As to `CCCc1cc(=O)[nH]c(=S)[nH]1`, the efficacy in assay [1] is 10.6%. Further, the result in [2], in [3], in assay [4], in assay [5], in assay [6] and in [7] was inactive. Moreover, the outcome in assay [8], in assay [9] and in assay [10] was inactive.

As to `COc1cc2nc(N3CCN(C(=O)C4CCCO4)CC3)nc(N)c2cc1OC` (stereo not given), in [1], the efficacy was 13%. Further, the call in assay [2], in [3], in assay [4], in assay [6], in assay [7] and in assay [8] was inactive. Further, the values for the AC50 in [5] and in assay [9] were 35.5 µM (active) and 28.2 µM (active), respectively.

With `Cc1oncc1C(=O)Nc1ccc(C(F)(F)F)cc1`, the efficacy in assay [1] was -17.5%. Moreover, the compound was called inactive in [2], in [3], in assay [4], in [5], in assay [6] and in [7]. The outcome in [8], in assay [9] and in assay [10] was inactive.

With `CC(COc1ccccc1)N(CCCl)Cc1ccccc1` (stereo not given), the efficacy in assay [1] is 44%. Besides, the compound was called inactive in assay [2], in assay [3], in [4], in assay [7] and in assay [8]. The values for the AC50 in [5], in [6] and in assay [9] were 28.2 µM (active), 17.8 µM (active) and 17.8 µM (active), respectively.

With `O=c1n(CCCN2CCN(c3cccc(Cl)c3)CC2)nc2ccccn12`, the efficacy in assay [1] is 33.5%. Besides, the outcome in [2], in assay [3], in [4], in assay [5], in assay [6] and in assay [7] was inactive. For the same compound, the compound was called inactive in assay [8], in assay [9] and in assay [10].

Regarding `Nc1ncn([C@@H]2O[C@H](CO)[C@@H](O)[C@H]2O)c(=O)n1`, the efficacy in assay [1] is -20.9%. For the same compound, the outcome in [2], in assay [3], in assay [4], in assay [5], in assay [6] and in [7] was inactive. Further, the compound was called inactive in assay [8], in assay [9] and in [10].

Consider `C=C[C@H]1CN2CC[C@H]1C[C@@H]2[C@@H](O)c1ccnc2ccc(OC)cc12`, for which, in assay [1], the efficacy is 36.3%. The compound was classed as inactive in [2], in [3], in assay [4], in assay [6], in assay [7] and in assay [8]. For the same compound, the figures for the AC50 in [5] and in [9] were 20 µM (active) and 35.5 µM (active), respectively.

As to `CCC1(c2ccccc2)C(=O)NCNC1=O`, the efficacy in assay [1] is -13.6%. In addition, the compound was classed as inactive in assay [2], in [3], in assay [4], in assay [5], in [6] and in assay [7]. The compound was classed as inactive in assay [8], in assay [9] and in assay [10].

For `Cc1ccc(C)c(OCCCC(C)(C)C(=O)O)c1`, the efficacy in [1] is -13.5%. Also, the outcome in [2], in [3], in assay [4], in assay [5], in assay [6] and in [7] was inactive. The compound was classed as inactive in [8] and in assay [9].

For the compound `Nc1nnc(-c2cccc(Cl)c2Cl)c(N)n1`, in assay [1], the efficacy is -18.2%. The compound was classed as inactive in assay [2], in [3], in assay [4], in [5], in [6] and in assay [7]. Besides, the outcome in [8], in [9] and in assay [10] was inactive.

On to `CC(=O)N(O)CCCCCNC(=O)CCC(=O)N(O)CCCCCNC(=O)CCC(=O)N(O)CCCCCN`, for which the efficacy in assay [1] is -19.8%. Also, the compound was classed as inactive in assay [2], in [3], in assay [4], in assay [5], in assay [6] and in [7]. Further, the call in [8], in [9] and in [10] was inactive.

With `O=C(c1ccc(OCCN2CCCCC2)cc1)c1c(-c2ccc(O)cc2)sc2cc(O)ccc12`, in assay [1], the efficacy was -297%. Also, the AC50 in [2] was 6.31 µM (active); in assay [4], 5.02 µM (active); in [5], 0.708 µM (active). For the same compound, the outcome in assay [3], in assay [6] and in assay [7] was inactive.

On to `COc1ccc(-c2cc(=S)ss2)cc1`, for which the efficacy in assay [1] is -17.7%. For the same compound, the compound was called inactive in [2], in [3], in assay [4], in assay [5], in [6] and in [7]. Moreover, the compound was called inactive in assay [8], in assay [9] and in [10].

Turning to `CC(C)(C)NC(=O)[C@@H]1CN(Cc2cccnc2)CCN1C[C@@H](O)C[C@@H](Cc1ccccc1)C(=O)N[C@H]1c2ccccc2C[C@H]1O`, the efficacy in [1] was -17.5%. Further, the result in [2], in assay [3], in [4], in [5], in assay [6] and in assay [7] was inactive. Further, the result in assay [8], in assay [9] and in assay [10] was inactive.

With `O=NN(CCCl)C(=O)NCCCl`, in [1], the efficacy was -15%. The result in [2], in assay [3], in assay [4], in assay [5], in assay [6] and in assay [7] was inactive. The result in assay [8], in assay [9] and in assay [10] was inactive.

Regarding `O[C@@H]1CO[C@H]2[C@@H]1OC[C@@H]2O`, the efficacy in [1] is 15.8%. Moreover, the compound was called inactive in assay [2], in [3], in [4], in assay [5], in assay [6] and in [7]. Further, the call in [8], in [9] and in [10] was inactive.

The record behind these values is PubChem BioAssay (NCATS).
